The source of these data is PubChem BioAssay (NCI).

SMILES strings stand for the structures. About 83,000 compounds went through this panel and 20% of them were active in at least one assay; those are over-represented in the sample as a whole.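 Cells were grown in 96-well plates and exposed to the test compound at a single concentration for 48 hours; results are reported as percent growth, with values below 10 considered active.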 Unmarked numbers belong to inactive results. Active and inactive are the calls of the source.

Among the test systems are DU-145 prostate; K-562 leukemia; MALME-3M melanoma; MDA-MB-231 breast; RXF 393 renal; SF-268 CNS; SF-295 CNS; SF-539 CNS; UACC-257 melanoma; M14 melanoma; HCT-15 colon; HT29 colon; SNB-75 CNS; SNB-19 CNS; U251 CNS; PC-3 prostate; SK-MEL-5 melanoma; LOX IMVI melanoma; SK-MEL-28 melanoma; UACC-62 melanoma.
What all share (assay): NCI-60 one-dose screen, 48 h (100 = growth as untreated, 0 = no growth, -100 = all killed)
Details in all cases: 10 µM

Regarding `O=C(CCl)Oc1ccc(OC(=O)CCl)cc1`, the growth with DU-145 prostate was 88.6%; in the experiment with K-562 leukemia, 93.6%; in the experiment on MALME-3M melanoma, 88.4%; with MDA-MB-231 breast, 81.1%; with RXF 393 renal, 109%; in the experiment on SF-268 CNS, 93.8%. Besides, the growth with SF-295 CNS was 108%; in the experiment on SF-539 CNS it was 72.8%; in the experiment on UACC-257 melanoma it was 89.1%; in the experiment with M14 melanoma, 85.9%; with HCT-15 colon, 94.1%; in the experiment on HT29 colon, 99.9%. For the same compound, the growth in the experiment with SNB-75 CNS is 75.3%; with SNB-19 CNS it was 104%; in the experiment on U251 CNS, 101%; in the experiment on PC-3 prostate, 89.4%; in the experiment with SK-MEL-5 melanoma, 82.2%; in the experiment with LOX IMVI melanoma, 89.3%. Moreover, the growth in the experiment with SK-MEL-28 melanoma was 104%.
As to `Cc1n[nH]c(C)c1N=Nc1cccc2c1C(=O)c1ccccc1C2=O`, the growth is 101% in the experiment with DU-145 prostate; 85.6% in the experiment with K-562 leukemia; 124% with MALME-3M melanoma; 82.4% with MDA-MB-231 breast; 87.6% in the experiment with RXF 393 renal; 96.5% in the experiment on SF-268 CNS. Also, the growth is 99.4% with SF-295 CNS; 90.3% with SF-539 CNS; 111% in the experiment with UACC-257 melanoma; 106% in the experiment with M14 melanoma; 78.4% with HCT-15 colon; 96.8% in the experiment on HT29 colon. The growth with SNB-75 CNS was 95.1%; in the experiment with SNB-19 CNS, 93.1%; in the experiment on U251 CNS, 92.4%; in the experiment with PC-3 prostate, 90.5%; in the experiment with SK-MEL-5 melanoma, 93.1%; with LOX IMVI melanoma, 69.8%. Moreover, the growth in the experiment on SK-MEL-28 melanoma was 113%.
Turning to `O=C(CC(CC(=O)c1ccccc1)c1ccccc1O)c1ccccc1`, the growth with DU-145 prostate is 103%; in the experiment with K-562 leukemia, 89.4%; in the experiment with MALME-3M melanoma, 91.8%; in the experiment with MDA-MB-231 breast, 90.4%; in the experiment on RXF 393 renal, 107%; in the experiment with SF-268 CNS it was 89.8%. The growth with SF-295 CNS is 99.9%; in the experiment with SF-539 CNS, 99.1%; in the experiment with UACC-257 melanoma, 98.4%; in the experiment with M14 melanoma it was 92.8%; with HCT-15 colon, 96.5%; in the experiment on HT29 colon it was 90.3%. Besides, the growth is 89.1% with SNB-75 CNS; 91.2% in the experiment on SNB-19 CNS; 92% with U251 CNS; 81% with PC-3 prostate; 88.6% in the experiment on SK-MEL-5 melanoma; 93.5% in the experiment on LOX IMVI melanoma. Moreover, the growth in the experiment with SK-MEL-28 melanoma was 101%.
As to `CCOC(=O)c1cc(C(=O)c2cc(OC)c(OC)c(OC)c2)n2ccc(-c3cc[n+](CC(=O)c4cc(OC)c(OC)c(OC)c4)cc3)cc12`, the growth in the experiment on DU-145 prostate is 44.8%; in the experiment on K-562 leukemia, -44.5% (active); in the experiment on MALME-3M melanoma it was 63.1%; with MDA-MB-231 breast it was -22.8% (active); in the experiment with RXF 393 renal, 65.7%; with SF-268 CNS, -14.5% (active). For the same compound, the growth in the experiment with SF-295 CNS is 94.3%; in the experiment with SF-539 CNS, 30.4%; with UACC-257 melanoma it was 92.5%; in the experiment with M14 melanoma, 54.5%; in the experiment with HCT-15 colon it was 83.3%; with HT29 colon it was -10.1% (active). Besides, the growth was 75.8% in the experiment on SNB-75 CNS; 32.2% with SNB-19 CNS; -73.6% (active) with U251 CNS; 81.4% in the experiment with SK-MEL-5 melanoma; 87.4% in the experiment with UACC-62 melanoma; -43.9% (active) in the experiment with LOX IMVI melanoma. Further, in the experiment with SK-MEL-28 melanoma, the growth is 98.3%.
For `COc1ccc(C2=Cn3c(CCC(=O)c4nc5ccccc5[nH]4)nnc3SC2)cc1`, the growth with DU-145 prostate is 97.7%; in the experiment with K-562 leukemia it was 3.14% (active); in the experiment with MALME-3M melanoma it was 102%; with MDA-MB-231 breast, 92.2%; in the experiment on RXF 393 renal it was 112%; with SF-268 CNS, 107%. Moreover, the growth in the experiment with SF-295 CNS is 83.7%; in the experiment on SF-539 CNS, 92%; with UACC-257 melanoma it was 107%; with M14 melanoma, 111%; in the experiment with HCT-15 colon it was 104%; with HT29 colon, 58.2%. For the same compound, the growth was 110% in the experiment on SNB-75 CNS; 113% with SNB-19 CNS; 94.1% with U251 CNS; 84.2% with PC-3 prostate; 87.7% in the experiment on SK-MEL-5 melanoma; 83.7% in the experiment with LOX IMVI melanoma. In addition, the growth with SK-MEL-28 melanoma was 111%.
With `O=S(=O)(Oc1ccc(-c2ccc3sccc3c2)cc1)c1ccc(F)cc1`, the growth with DU-145 prostate is 104%; with K-562 leukemia, 78.7%; in the experiment with MALME-3M melanoma, 106%; in the experiment with MDA-MB-231 breast it was 108%; in the experiment with RXF 393 renal, 110%; with SF-268 CNS, 108%. For the same compound, the growth with SF-295 CNS is 96.4%; in the experiment with SF-539 CNS, 110%; in the experiment with UACC-257 melanoma it was 106%; with M14 melanoma, 113%; with HCT-15 colon, 88.9%; with HT29 colon it was 96%. For the same compound, the growth was 120% with SNB-75 CNS; 103% in the experiment with SNB-19 CNS; 101% in the experiment on U251 CNS; 91% in the experiment with PC-3 prostate; 97.6% in the experiment on SK-MEL-5 melanoma; 80.2% in the experiment with UACC-62 melanoma. Also, the growth in the experiment with SK-MEL-28 melanoma is 103%.
With `O=C(CCc1nnc2sc(-c3cc(O)c(O)c(O)c3)nn12)c1nc2ccccc2[nH]1`, the growth in the experiment on DU-145 prostate is 112%; with K-562 leukemia, 8.3% (active); in the experiment with MALME-3M melanoma, 103%; in the experiment with MDA-MB-231 breast, 102%; in the experiment on RXF 393 renal, 115%; in the experiment on SF-268 CNS it was 113%. Further, the growth in the experiment with SF-295 CNS is 82.8%; with SF-539 CNS, 80%; in the experiment on UACC-257 melanoma, 110%; in the experiment with M14 melanoma it was 105%; with HCT-15 colon, 88.8%; in the experiment on HT29 colon, 93.5%. Moreover, the growth was 93.6% in the experiment on SNB-75 CNS; 113% with SNB-19 CNS; 94.4% in the experiment with U251 CNS; 84.1% in the experiment with SK-MEL-5 melanoma; 104% with UACC-62 melanoma; 98.3% in the experiment on LOX IMVI melanoma. In addition, the growth in the experiment with SK-MEL-28 melanoma was 110%.
In the case of `Cc1ccc(NCCN(C)CC(C)O)c2c(=O)c3ccc(Cl)cc3sc12` (configuration not stated), the growth in the experiment with DU-145 prostate is 59.7%; in the experiment with K-562 leukemia it was -61.2% (active); in the experiment on MALME-3M melanoma, -24.2% (active); in the experiment on MDA-MB-231 breast, -16.4% (active); in the experiment on RXF 393 renal, 22.9%; with SF-268 CNS it was 58.4%. For the same compound, the growth in the experiment with SF-295 CNS was 82.6%; in the experiment on SF-539 CNS, 81.5%; in the experiment on UACC-257 melanoma, 24.7%; in the experiment with M14 melanoma, -74.7% (active); in the experiment on HCT-15 colon, 21.2%; in the experiment on HT29 colon it was -27% (active). In addition, the growth with SNB-75 CNS is 76.3%; with SNB-19 CNS, 55%; with U251 CNS, 8.57% (active); in the experiment on SK-MEL-5 melanoma it was 46.9%; in the experiment with UACC-62 melanoma, -68.7% (active); with LOX IMVI melanoma, -82.9% (active). Moreover, the growth in the experiment on SK-MEL-28 melanoma was -53.5% (active).
